Many of the other results were omitted from the sample, so hits are more common in it than they were.
Sfp PPTase inh – qHTS Assay for Inhibitors of Bacillus subtilis Sfp phosphopantetheinyl transferase (PPTase). 4'-phosphopantetheinyl transferase ffp (Bacillus subtilis), Q9F4F7. Biochemical Sfp PPTase activity, qHTS. Potency, µM, inactives show largest response in the series, negative = inhibition, hits mostly inhibitors. actives 3.5% (n = 310,000). AID 1490, 2009;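 also: the enzyme is Sfp with the accession as filed and its product quenches rhodamine fluorescence; 0% = enzyme reaction without inhibitor and -100% = no enzyme wells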
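With Hepes-Na pH 7.6 buffer containing 10 mM MgCl2, Sfp (15 nM) modified BHQ-2-YbbR (12.5 uM) using rhodamine-CoA (5 uM). Two reads 30 minutes apart at 525/598 nm yielded each well's rate.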
VDR inh – Inhibitors of the vitamin D receptor (VDR): qHTS. VDR-SRC2-3 peptide fluorescence polarization, 2 h. Potency, µM, without a hit: max response, negative = inhibition, hits mostly inhibitors. actives 0.93% (n = 400,000). Vitamin D3 receptor (Homo sapiens), P11473; also: % is scaled to controls: 0 for no effect and ±100 for the full control effect
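Two reagent solutions held at 4 deg C in the dark were dispensed, compounds pinned at 23 nl, and the mixture incubated 2 h at room temperature. Read-out: fluorescence polarization of VDR–SRC2-3 peptide binding.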
G9a inh – qHTS Assay for Inhibitors of Histone Lysine Methyltransferase G9a; Histone-lysine N-methyltransferase EHMT2 (Homo sapiens), Q96KQ7; G9a H3K9 monomethylation, AlphaScreen, 2 h; Potency, µM (top dose mostly 102 µM), without a hit: at the top dose activity, negative = inhibition, hits mostly inhibitors; actives 8.8% (n = 350,000); AID 504332, 2011; also: % is scaled to controls: 0 for no effect and ±100 for the full control effect; nearly all actives have a fitted effect of over 75% in size
Target sequence (Q96KQ7 913-1193 limits assumed): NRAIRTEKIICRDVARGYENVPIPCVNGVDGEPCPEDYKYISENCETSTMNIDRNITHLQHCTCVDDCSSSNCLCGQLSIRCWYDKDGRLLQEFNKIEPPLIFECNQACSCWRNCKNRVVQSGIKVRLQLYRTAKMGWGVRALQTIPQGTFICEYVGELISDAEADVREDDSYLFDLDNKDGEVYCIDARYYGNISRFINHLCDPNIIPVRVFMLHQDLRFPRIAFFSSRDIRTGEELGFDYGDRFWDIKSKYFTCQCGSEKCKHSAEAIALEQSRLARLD
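AlphaScreen read-out: biotin-H3K9 peptide (500 nM) methylation by 20 nM enzyme with 20 uM SAM, 2 h at room temperature after 15 min compound preincubation; anti-monomethyl H3K9 antibody plus donor/acceptor beads, 10 min dark.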
ALOX12 inh – Primary qHTS assay for inhibitors of human arachidonate 12S-lipoxygenase (ALOX12): Round 2 | Polyunsaturated fatty acid lipoxygenase ALOX12 (Homo sapiens), P18054 | purified 12hLO, xylenol orange hydroperoxide absorbance | Potency, µM (titrated, usually from 108 µM), for inactives: at the top dose activity change, negative = inhibition, actives largely listed as inhibitors | actives 1.1% (n = 580,000) | AID 1671190, 2021; also: % is scaled to controls: 0 for no effect and ±100 for the full control effect
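Hydroperoxide product was detected by ferrous iron/xylenol orange as the 573 to 405 nm absorbance ratio. Arachidonic acid at 40 uM (final) was turned over for 30 min at room temperature by 150 nM human 12hLO, pH 7.0 Hepes buffer, after 15 min compound preincubation.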
Glioma ERSR ind – qHTS for Inducers of the Endoplasmic Reticulum Stress Response (ERSR) in Human Glioma: qHTS. actives 0.02% (n = 420,000). Potency, µM, for inactives: at the highest dose activation, usual class: activators. U87-MG GRP78 promoter luciferase reporter, 16 h; also: series mostly up to about 76 µM; % of control where 0% means no effect; nearly all actives have a fitted effect of over 35% in size
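Stably transfected U87-MG glioma cells carrying a GRP78-based luciferase sensor; 16 h compound incubation. Luminescence end-point read 10 min after Bright-Glo addition at room temperature.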
The depositor's hits bear a star; ? = inconclusive; nt = not tested or not shown; ! = not active in a repeat; [ ] = another dose, or the depositor's remark. Calls follow the shape of the dose curve; as a rule, active = well fitted curve in the direction sought with a large enough effect; inconclusive = small, poorly fitted or top-dose-only effect, or another doubt; inactive = no such curve, though single readings can be large; an effect the other way counts as inactive or inconclusive. Potency is read from the fitted curve at half-maximal effect.

SMILES	Sfp PPTase inh	VDR inh	G9a inh	ALOX12 inh	Glioma ERSR ind
COc1cccc(CC(=O)N2CCCCCC2CN2CCC(OC)CC2)c1 (stereo not drawn)	nt	nt	nt	15%	nt
O=C(CC(O)C(Cl)(Cl)Cl)c1ccccc1 (stereo not drawn)	nt	nt	nt	-19%	nt
COc1ccc2c3c([nH]c2c1)C(C)=NCC3	18%	-10%	?	-10%	-2%
CN(C)c1ccc(/C=C2\C(=O)NC(=O)N(CCc3ccc(F)cc3)C2=O)cc1	-18%	40µM*	45µM*	16µM*	-4%
COc1cc2c(cc1Oc1ccccc1)NC(=O)C21CCN(c2cnccn2)CC1	nt	nt	nt	-26%[176 µM]	nt
COc1ccc(-c2cc([C@H]3CN4CC[C@H]3C[C@@H]4CNC(=O)CSCC(=O)O)nc(C)n2)cc1OC	nt	nt	nt	89%	nt
CC(=O)NC1N=C(C)N(c2ccccc2)C1=O (stereo not drawn)	40µM*	?	3.2µM*	?	-1%
CC(C)c1ccc(N2C(=O)NC(=O)/C(=C\C=C\c3ccco3)C2=O)cc1	-18%	37%	?	10µM*	-13%
Nc1c(C(=O)NCc2ccco2)c2nc3ccccc3nc2n1Cc1ccccc1	45µM*	-20%	?	?	-4%
O=C(N/N=C/c1c(O)n(Cc2ccccc2)c(=O)[nH]c1=O)c1ccccc1O	0%	-15%	?	?	4%
Cc1cccn2c(=O)c3c(nc12)N1CCC(Cc2ccccc2)CC1C1(C3)C(=O)N(C)C(=O)N(C)C1=O (stereo not drawn)	32µM*	16%	?	?	-2%
C=Cn1ccnc1P(O)(=S)c1nc(C)c(CCOC(C)=O)s1 (stereo not drawn)	?	13%	?	12%	0%
CCOc1cc(/C=C2\C(=O)NC(=O)N(C)C2=O)cc([N+](=O)[O-])c1O	28µM*	-27%	50µM*	?	-2%
Cc1cc(C)cc(-n2c(C)cc(/C=C3\C(=O)NC(=O)N(C)C3=O)c2C)c1	-1%	-5%	0%[59 µM]	-4%	-4%
O=C(CN1CCOCC1)c1ccc(Br)cc1	-9%	-24%	?	?	2%
O=C(CCS(=O)NCc1ccccc1)NCc1ccccc1 (stereo not drawn)	89µM*	nt	18µM*	nt	nt
O=c1[nH]c(=O)n(-c2ccccc2)c(O)c1/C=C1/C(c2ccccc2)=Nc2ccccc21	-9%	?	?	?	7%
CCCc1c(C)nc(N2CCN(CC)CC2)[nH]c1=O	nt	nt	nt	-11%	nt
C=C(Cl)CN1CCC(N2CCCCC2)CC1	nt	nt	nt	3%	nt
O=C1NC(=O)N(Cc2ccco2)C(=O)/C1=C\c1cccn1CCOc1ccc(Cl)cc1	45µM*	-27%	-6%[59 µM]	40µM*	-1%
CN(Cc1ccccc1)Cc1cn(C[C@H]2CC3CCN2C[C@@H]3C(=O)NC2CC2)nn1 (stereo partly drawn)	nt	nt	nt	-5%[176 µM]	nt
CCOP(=O)(Cc1cc(C(=O)CC)c(C)o1)OCC	?	-12%	8.9µM*	?	-1%
Nc1ncnc2c1ncn2[C@@H]1O[C@H](COP(=O)(O)OP(=O)(O)OP(=O)(O)O)[C@H]2OC3(O[C@H]21)C([N+](=O)[O-])=CC(=[N+]([O-])[O-])C=C3[N+](=O)[O-] (stereo partly drawn)	8.9µM*	?	26%[59 µM]	nt	7%
Oc1c(Cl)c(Cl)c(Cl)c(Cl)c1Cl	9%	89µM*	nt	-29%	0%
CCCn1c(C)c(C(=O)c2cccc3ccccc23)c2ccccc21	-15%	-10%	-34%[59 µM]	-23%	4%
SMILES	Sfp PPTase inh	VDR inh	G9a inh	ALOX12 inh	Glioma ERSR ind
C=CCN1C(=O)/C(=C/c2cccs2)C(=O)NC1=S	20µM*	?	8.9µM*	45µM*	-15%
CCOC(=O)CNC(=S)N1CC2C[C@@H](C1)Cn1c2cccc1=O	10%	-5%	-1%	4%	-3%
Nc1cccc(N=Cc2c(O)n(Cc3ccc(F)cc3)c(=O)[nH]c2=O)c1	1%	5%	13µM*	10%	-1%
O=[N+]([O-])c1ccc(N2CCNCC2)cc1NCc1ccco1	-12%	-6%	?	-14%	-3%
CC(C)C1(C)N=C(c2ncccc2C(=O)O)NC1=O (stereo not drawn)	-28%	-6%	32µM*	?	-4%
O=C1CC2(CCCC2)CC(=O)N1CCCCN1CCN(c2ncccn2)CC1	2%	-3%	13µM*!	-12%	-1%

Compound activity deposited in PubChem BioAssay by National Center for Advancing Translational Sciences (NCATS).
